Reference: the supplement of paper PMC7866885, “A novel bicyclic 2,4-diaminopyrimidine inhibitor of Streptococcus suis dihydrofolate reductase” (PeerJ, 2021)
± gives the standard deviation.

The molecules below were run on Streptococcus suis P1/7 (assay: percent growth relative to DMSO control; higher = less growth inhibition). Details: 10 µM; incubation time 18 h.
Experimental: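 CLSI broth microdilution: 5x10^4 CFU of Streptococcus suis (strain P1/7 or HE06) incubated with 10 µM Pathogen Box compound in cation-adjusted Mueller Hinton broth, 37 °C, 5% CO2, 18 h. Growth read as OD600 and expressed as percent of the DMSO-treated control (100%); mean ± SD of three independent experiments.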
Work on CNC(=O)c1nn(C)c2c1C(C)(C)Cc1cnc(Nc3ccc(N4CCN(C)CC4)cc3)nc1-2 yielded a percent growth of 92.6 ± 19%.
CCOc1ccccc1NC(C)C(=O)Nc1cc(C(F)(F)F)ccc1N1CCOCC1 (stereo not given) was tested, and the percent growth was 109 ± 31%.
For CCN(CC)S(=O)(=O)c1ccc(C(=O)Nc2cc(C)nn2-c2nc(C)c(C)c(=O)[nH]2)cc1, the percent growth was 3.31 ± 3.3%.
In the case of CS(=O)(=O)c1ccc(C(=O)N(CC2CCCO2)c2nc3ccccc3s2)cc1[N+](=O)[O-] (stereo not given), the percent growth is reported as 108 ± 18%.
Work on Cc1nn(C)cc1C(C)Nc1nncc(-c2ccc(C(F)(F)F)cc2)n1 (stereo not given) yielded a percent growth of 103 ± 32%.
Nc1ncnc2c1ncn2[C@@H]1O[C@H](COS(=O)(=O)NC(=O)c2ccccc2O)[C@@H](O)[C@H]1O gave a percent growth of 78.6 ± 9.8%.
COc1ccc(Nc2ccccc2NC(=O)c2ccc(O)nc2)cc1 showed a percent growth of 99.1 ± 41%.
COc1cccc(OC)c1C(=O)Nc1ccc(Cl)c(-c2nc3ccccc3s2)c1 was tested, and the percent growth was 119 ± 45%.
With CC(C)N=c1cc2n(-c3ccc(Cl)cc3)c3ccccc3nc-2cc1Nc1ccc(Cl)cc1 the percent growth was 48.2 ± 42%.
With Brc1cncc(-c2cc(NCCCn3ccnc3)nc(-c3ccccc3)n2)c1 the percent growth was 43.7 ± 51%.
With COc1nc2ccc(Br)cc2cc1[C@@H](c1ccccc1)[C@@](O)(CCN(C)C)c1cccc2ccccc12 the percent growth was 68.8 ± 37%.
With COc1ccc(-c2cncc3ccc(C(=O)NCCCn4ccnc4)nc23)cc1 the percent growth was 70.1 ± 27%.
Work on CCc1ccc(C(NCc2nc(N)nc(N(C)C)n2)C(C)C)cc1 (stereo not given) yielded a percent growth of 4.17 ± 0.94%.
In the case of CC(=O)Nc1ccc(NC(=O)c2cc(-c3cc(Cl)ccc3O)[nH]n2)cc1, the percent growth is reported as 104 ± 13%.
CN1CCN(S(=O)(=O)c2ccc(-c3ccc4c(Nc5ccc6nn[nH]c6c5)ccnc4c3)cc2)CC1 was tested, and the percent growth was 63 ± 23%.
